We go through 28 compounds from ChEMBL document CHEMBL4513141, “CO-ADD screening of NIH (USA) - Clinical Collection” (2021).

Each structure is given as a SMILES string. Results with a measured potency or affinity are listed apart.

One test concerns Klebsiella pneumoniae. To be noted: Concentration 20 uM; ASSAY_TEST Inhibition of Bacterial Growth; detection method Absorption (OD600); MEDIA CAMHB; plate type 384well; NBS; CORNING #3640; time 18 hr.
For another test, the system named is Candida albicans. To be noted: 20 µM.
The test system of a further test is Cryptococcus neoformans. To be noted: Concentration 20 uM; ASSAY_TEST Inhibition of Fungal Growth; detection method Resazurin; Absorption (OD600-OD570); plate type 384well; NBS; CORNING #3640.

As for `Br.COc1ccc2c3c1O[C@H]1C[C@@H](O)C=C[C@@]31CCN(C)C2` [GALANTAMINE HYDROBROMIDE], the Inhibition in the test with Klebsiella pneumoniae is 16.19%; in the test on Candida albicans, 3.12%; in the test with Cryptococcus neoformans, -5.72%.

Regarding `CN1CC[C@@]23CCCC[C@@H]2[C@@H]1Cc1ccc(O)cc13.O=C(O)C(O)C(O)C(=O)O`, the Inhibition in the test on Klebsiella pneumoniae was 17.43%; in the test with Candida albicans, 2.27%; in the test with Cryptococcus neoformans, -5.99%.

Turning to `NC1=NC(=O)C(c2ccccc2)O1` (centres undefined) [PEMOLINE], the results for the Inhibition in the test with Klebsiella pneumoniae, with Candida albicans and with Cryptococcus neoformans were 13.09%, 1.75% and -5.45%, respectively.

On to `CNC1=Nc2ccc(Cl)cc2C(c2ccccc2)=[N+]([O-])C1` [CHLORDIAZEPOXIDE], for which the Inhibition was 19.46% in the test on Klebsiella pneumoniae, 2.53% in the test on Candida albicans and -9.21% with Cryptococcus neoformans.

With `CNS(=O)(=O)Cc1ccc2[nH]cc(CCN(C)C)c2c1.O=C(O)CCC(=O)O` [SUMATRIPTAN SUCCINATE], the figures for the Inhibition with Klebsiella pneumoniae, in the test with Candida albicans and with Cryptococcus neoformans were 9.24%, 4.97% and -9.65%, respectively.

`Oc1ncnc2[nH]ncc12` [ALLOPURINOL]: the Inhibition is 15.5% with Klebsiella pneumoniae, 2.36% in the test on Candida albicans and -1.92% in the test on Cryptococcus neoformans.

`c1cncc([C@@H]2CCCN2)c1` [NORNICOTINE]: the Inhibition in the test on Klebsiella pneumoniae was 9.44%; with Candida albicans, 3.55%; in the test with Cryptococcus neoformans it was -7.65%.

Turning to `CNC(=O)Oc1ccc2c(c1)[C@]1(C)CCN(C)C1N2C.CNC(=O)Oc1ccc2c(c1)[C@]1(C)CCN(C)C1N2C.O=S(=O)(O)O` (some centres undefined), the Inhibition is 13.28% in the test with Klebsiella pneumoniae, 2.24% in the test on Candida albicans and -6.96% in the test with Cryptococcus neoformans.

Regarding `CN1C(=O)CN=C(c2ccccc2)c2cc(Cl)ccc21` [DIAZEPAM], the Inhibition in the test on Klebsiella pneumoniae is 10.3%; in the test on Candida albicans, 2.62%; in the test with Cryptococcus neoformans, -1.5%.

Turning to `C=C(C)[C@@H]1[C@H]2OC(=O)[C@@H]1[C@]1(O)C[C@H]3O[C@]34C(=O)O[C@H]2[C@]14C.CC(C)(O)[C@@H]1[C@H]2OC(=O)[C@@H]1[C@]1(O)C[C@H]3O[C@]34C(=O)O[C@H]2[C@]14C`, the Inhibition in the test with Klebsiella pneumoniae is 10.94%; with Candida albicans, 2.79%; in the test with Cryptococcus neoformans, -5.47%.

`COCCCOc1ccnc(C[S+]([O-])c2nc3ccccc3[nH]2)c1C` (centres undefined) [RABEPRAZOLE]: the results for the Inhibition in the test with Klebsiella pneumoniae, with Candida albicans and in the test on Cryptococcus neoformans were 14.6%, 5.74% and -21.21%, respectively.

`Fc1ccc([C@@H]2CCNC[C@H]2COc2ccc3c(c2)OCO3)cc1.O=C(O)/C=C\C(=O)O`: the Inhibition in the test with Klebsiella pneumoniae was 6.3%; with Candida albicans it was 2.04%; in the test on Cryptococcus neoformans, -6.92%.

Regarding `CN(C)C(=O)C(CCN1CCC(O)(c2ccc(Cl)cc2)CC1)(c1ccccc1)c1ccccc1.Cl` [LOPERAMIDE HYDROCHLORIDE], the Inhibition is 11.49% with Klebsiella pneumoniae, 2.32% in the test with Candida albicans and -15.04% in the test on Cryptococcus neoformans.

In the case of `C[C@]12CC[C@H](O)CC1=CC[C@@H]1[C@@H]2CC[C@]2(C)C(=O)CC[C@@H]12` [PRASTERONE], the Inhibition is 10.09% in the test with Klebsiella pneumoniae, 14.5% in the test on Candida albicans and 2.55% with Cryptococcus neoformans.

On to `CN1CCC[C@H]1c1cccnc1` [NICOTINE], for which the Inhibition in the test on Klebsiella pneumoniae was -4.81%; with Candida albicans, 1.61%; in the test on Cryptococcus neoformans, -2.7%.

For the compound `COc1cc(CNC(=O)CCCC/C=C\C(C)C)ccc1O` [ZUCAPSAICIN], the Inhibition in the test with Klebsiella pneumoniae is 12.92%; in the test with Candida albicans it was 4.72%; with Cryptococcus neoformans, -5.9%.

Turning to `C[C@]12CC[C@H]3[C@@H](CCC4=CC(=O)CC[C@@H]43)[C@@H]1CC[C@@H]2O` [NANDROLONE], the Inhibition with Klebsiella pneumoniae was 5.92%; in the test with Candida albicans it was 7.15%; in the test with Cryptococcus neoformans, -1.13%.

In the case of `Br.COc1ccc2c(c1)[C@]13CCCC[C@@H]1[C@H](C2)N(C)CC3.O` [DEXTROMETHORPHAN HYDROBROMIDE], the Inhibition in the test on Klebsiella pneumoniae is 8.1%; with Candida albicans it was 2.88%; in the test with Cryptococcus neoformans, -7.7%.

`CS(=O)(=O)Nc1ccc(Cc2noc(-c3ccc4[nH]cc(CCN)c4c3)n2)cc1.O.O`: the Inhibition was 11.61% with Klebsiella pneumoniae, 2.75% with Candida albicans and -39.59% in the test on Cryptococcus neoformans.

In the case of `C[C@]12CC(C=O)=C(O)C[C@@H]1CC[C@@H]1[C@@H]2CC[C@@]2(C)[C@H]1CC[C@]2(C)O`, the values for the Inhibition with Klebsiella pneumoniae, in the test on Candida albicans and with Cryptococcus neoformans were 6.07%, 6.85% and 3.15%, respectively.

For `C[C@]12CC[C@H](O)CC1=CC[C@@H]1[C@@H]2CC[C@@]2(C)[C@H]1CC[C@]2(C)O` [METHANDRIOL], the Inhibition in the test on Klebsiella pneumoniae turned out to be 9.75%; in the test with Candida albicans, 4.69%; in the test with Cryptococcus neoformans, 2.63%.

Regarding `Cc1nnc2n1-c1ccc(Cl)cc1C(c1ccccc1)=NC2` [ALPRAZOLAM], the Inhibition is 8.67% in the test on Klebsiella pneumoniae, 1.98% in the test with Candida albicans and -4.87% with Cryptococcus neoformans.

Turning to `Cc1c(OCC(F)(F)F)ccnc1C[S+]([O-])c1nc2ccccc2[nH]1` (centres undefined) [LANSOPRAZOLE], the values for the Inhibition in the test with Klebsiella pneumoniae, with Candida albicans and in the test on Cryptococcus neoformans were 7.47%, 9.31% and -23.82%, respectively.

For the compound `CC(=O)[C@H]1CC[C@H]2[C@@H]3CCC4=CC(=O)CC[C@]4(C)[C@H]3CC[C@]12C` [PROGESTERONE], the Inhibition is 23.48% in the test on Klebsiella pneumoniae, 11.4% in the test with Candida albicans and -1.48% with Cryptococcus neoformans.

Take `CC[C@]1(O)CC[C@H]2[C@@H]3CCC4=CCCC[C@@H]4[C@H]3CC[C@@]21C` [ETHYLESTRENOL]: the Inhibition with Klebsiella pneumoniae was 4.45%; with Candida albicans, 4.07%; in the test on Cryptococcus neoformans it was -2.32%.

On to `c1ccc2c3c([nH]c2c1)CNCC3` [TRYPTOLINE], for which the Inhibition was 13.54% with Klebsiella pneumoniae, 3.92% in the test with Candida albicans and -5.61% in the test with Cryptococcus neoformans.

For the compound `C[N+]1(CCC(C(N)=O)(c2ccccc2)c2ccccc2)CCCCC1.[Br-]` [FENPIVERINIUM BROMIDE], the Inhibition in the test on Klebsiella pneumoniae was -3.21%; in the test with Candida albicans, 3.32%; with Cryptococcus neoformans, -1.41%.

With `CC(C(=O)O)c1ccc(-c2ccccc2)c(F)c1` (centres undefined) [FLURBIPROFEN], the results for the Inhibition in the test on Klebsiella pneumoniae, in the test on Candida albicans and with Cryptococcus neoformans were 4.59%, 8.89% and -3.5%, respectively.
